Screening results: PubChem BioAssay, National Center for Advancing Translational Sciences (NCATS)
Compounds with a hit are over-represented: about 7.3% of the library has one in this group of screens.
FMDV antiviral – foot and mouth disease virus antiviral activity. Potency, µM (titrated, usually from 57.9 µM), without a hit: top-dose activity change, negative = inhibition, actives largely listed as inhibitors. FMDV antiviral cell-based qHTS. AID 1159524. actives 1.2% (n = 410,000); calls by dose curve; tested in HEK293T cells; further: read-out not given here; potency means the concentration at half of the fitted maximal effect; nearly all actives have a fitted effect of over 45% in size
HCV inhibitor – blocks hepatitis C virus. Potency, µM (titrated, usually from 41.8 µM), without a hit: top-dose activity change, negative = inhibition, most hits filed as inhibitors. Huh7.5.1 HCVcc-Cre infection, luciferase reporter, 44 h. actives 3.4% (n = 340,000); active means well fitted inhibition curve with a large enough effect; inconclusive means small, poorly fitted or top-dose-only effect, or another doubt; inactive means no such curve, though single readings can be large or run the other way; further: potency means the concentration at half of the fitted maximal effect
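After 44 h co-culture of compound, cells and HCVcc-Cre (~0.5 moi), substrate is added for 15 min at room temperature and luciferase measured over 15 sec. Cells were seeded at 1,000/well and pre-cultured 4 h.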
HCMV inh – inhibitors of human cytomegalovirus. HFF cells, HCMV-luciferase reporter, 72 h; active compounds read low. activity change, negative = inhibition, % at 57.5 µM. actives 4.5% (n = 410,000); in the data active means activity change below about -60%; inconclusive means no clear call, values can overlap the other calls; inactive means above about -39%
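Steps: HFFs plated, 16 h 37C; compounds added; HCMV-luciferase added to MOI 1 PFU/cell; 72 h 37C; OneGlo reagent, 5 min room temperature; luminescence read, normalized to controls.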
Vaccinia mCherry – vaccinia inhibition (mCherry reporter); actives 0.63% (n = 310,000); Potency, µM (top dose mostly 36.5 µM), inactives show at the highest dose activity change, negative = inhibition, actives largely listed as inhibitors; Vaccinia virus mCherry reporter infection, fluorescence; calls by dose curve; tested in A549 cells; further: potency means the concentration at half of the fitted maximal effect; nearly all actives have a fitted effect of over 35% in size
Vaccinia Venus – inhibitors of vaccinia virus (Venus reporter); Vaccinia virus Venus reporter expression, fluorescence; Potency, µM (highest dose often 36.5 µM), inactives show at the top dose activity change, negative = inhibition, actives largely listed as inhibitors; actives 0.46% (n = 330,000); AID 720580; calls by dose curve; tested in A549 cells; further: potency means the concentration at half of the fitted maximal effect; nearly all actives have a fitted effect of over 30% in size
An asterisk follows results filed as active; i = inactive; u = inconclusive; x = no result shown; ! = a repeat was not active; [ ] = another dose, or the depositor's remark. On the % scale 0 is the no-effect control and ±100 the full control effect.

SMILES	FMDV antiviral	HCV inhibitor	HCMV inh	Vaccinia mCherry	Vaccinia Venus
CCOc1ccccc1NC(=O)C1CCN(S(=O)(=O)c2c(C)noc2/C=C/c2ccco2)CC1	-16%	x	-38	i	-10%
O=C(NCc1cccnc1)c1ccc(-c2cc3ccccc3oc2=O)cc1	-6%	u	-66*	x	x
COc1cccc(CSc2nnc(-c3ccncc3)n2N)c1	-2%	-2%	-69*	-5%	-4%
FC(F)(F)c1ccccc1Cc1c(-c2cccc(Br)c2)nc2ccc(Br)cn12	4%	x	-16	i	7%
Nc1ccc2cc3ccccc3cc2c1	31%	u	13	i	-3%
Cc1cc(C)nc(/N=C(\N)Nc2ccc(OCc3ccccc3)cc2)n1	28µM*	10µM*	-75*	u	u
Cc1cc(-c2csc(NC(=O)c3ccc(S(=O)(=O)N(C)C)cc3)n2)c(C)n1-c1ccccc1	32µM*	u	-25	-4%	-13%
COc1ccccc1NC(=O)Cn1c(=O)oc2cc(S(=O)(=O)NCc3ccccc3)ccc21	12%	x	12	-12%	-1%
COc1cc(NC(=O)CCc2c(C)nn(-c3ccc4nnc(C)n4n3)c2C)cc(OC)c1OC	-13%	x	u	6%	4%
c1ccc2c(CN3CCCCCC3)c[nH]c2c1	0%	-29%	-77*	x	x
CCCNC(=O)C(C)n1nc(C)c2c(C)n(-c3ccccc3)nc2c1=O (centres undefined)	2%	x	-16	-10%	-9%
CCOC(=O)C1CCCN(c2ncnc3c2cnn3-c2cccc(C)c2)C1 (centres undefined)	u	-18%	3	x	x
COCCn1c(SCC(=O)Nc2ccc(Cl)c(S(=O)(=O)N(C)C)c2)nc2ccccc21	28µM*	u	1	-12%	u
Cc1cccc(C(C)C)c1NC(=O)C(C)OC(=O)Cn1cnc2c1c(=O)n(C)c(=O)n2C (centres undefined)	-10%	4%	-7	i	-10%
Nc1ccc(-c2cc3ccccc3oc2=O)cc1	1.1µM*	-13%	u	-11%	0%
c1ccc(-c2sc3ccccc3c2-c2ccc(OCCN3CCCCC3)cc2)cc1	-13%	-12%	-64*	-15%	-18%
Cc1ccc(NS(=O)(=O)c2cccc3cccnc23)c(Br)c1	8%	-4%	-82*	i	-9%
COc1ccc(CNC(=O)CN(C)c2nn3c(=O)cc(C)nc3s2)cc1	1%	x	5	-3%	2%
Cn1c(=O)c2c(nc(N3CCOCC3)n2Cc2cccc(Br)c2)n(C)c1=O	u	x	2	-5%	3%
COc1ccc(NC(=S)NNC(=S)Nc2cccc(C(F)(F)F)c2)cc1	14%	u	-76*	u	-19%[7.34 µM]
Cc1ccc(NNC(=O)C(O)(c2cccc(C(F)(F)F)c2)c2cccc(C(F)(F)F)c2)cc1	u	u	-89*	u	u
O=C(CN(C1CCCCC1)S(=O)(=O)c1ccc(F)cc1)NCC1CCCO1 (centres undefined)	-19%	u	0	u	11µM*
O=C(CCCc1nc(-c2ccc(Cl)cc2)no1)Nc1cccnc1	u	u	-72*	x	x
Oc1[nH]c2ccccc2c1N=NC(=S)N1CCOCC1	u	8.9µM*	x	x	x
COc1cc(N=c2ssnc2Cl)cc(OC)c1	40µM*	-20%	33	-12%	-7%
SMILES	FMDV antiviral	HCV inhibitor	HCMV inh	Vaccinia mCherry	Vaccinia Venus
CC(C)C(=O)NCCc1nc(-c2ccccc2Cl)no1	-4%	3%	-60*	-13%	-11%
COCCNC(=S)Nc1cc(OC)c(NC(=O)c2ccco2)cc1OC	-15%	13µM*	-34	-20%	-8%
O=[N+]([O-])c1cc([N+](=O)[O-])c(Oc2cc(Cl)cc(Cl)c2)cc1NN1CCCCC1	-19%	3%	-78*	u	-15%
CCOc1ccc(-c2noc(-c3ccncc3)n2)cc1OCC	3%	u	41	x	x
Cn1c(C(=O)Nc2ccc(OC(F)(F)F)cc2)cc2c(=O)n3ccccc3nc21	2%	x	-31	u	u
Cc1ccccc1-c1nc(CN2CCC(C(=O)NCCCN3CCCC(C)C3)CC2)c(C)o1 (centres undefined)	-13%	5µM*	-63*	i	-21%
O=C(CCl)Nc1ccc(S(=O)(=O)NC2=NCCCCC2)cc1	32µM*	u	-37	14µM*	u
COc1ccccc1CNC(=O)C1CCCN(c2nnc(-n3c(C)ccc3C)s2)C1 (centres undefined)	-11%	x	-24	-12%	-3%
CC(C)(C)N(Cc1ccccc1)C(=O)COC(=O)C1=NN(c2ccccc2)C(=O)CC1	-16%	39%	-26	-15%	-3%
O=c1nccc(N/N=C/c2ccccc2O)[nH]1	7%	u	-91*	1µM*	u
COC(=O)c1c(OCC2CCCN(C)C2)cc(=O)n2c1CCN(Cc1ccc(OC)c(O)c1)CC2 (centres undefined)	-6%	x	x	-1%	-3%
COc1ccccc1-c1nc(C#N)c(N2CCCCCC2)o1	-11%	u	u	x	x
Cc1ccccc1OCC(=O)O/N=C(\N)Cc1cccs1	x	9%	14	i	-2%
CC1COc2ccccc2N1S(=O)(=O)c1ccc(Cl)cc1 (centres undefined)	-19%	-7%	-6	u	-20%
CSc1nc2sc3c(c2c(=O)n1C)CCCC3	x	11µM*	-9	-13%	-16%
CC(C)(CC(=O)N1CCN(c2ccc(Cl)cc2)CC1)CC1=NS(=O)(=O)c2ccccc2N1	0%	u	u	u	u
COc1ccc(OC)c(C2=Nn3c(nnc3-c3ccncc3)SC2)c1	-1%	-22%	0	-6%	-8%
Cc1cc(OCC(=O)Nc2ccc(C(=O)OC3CCCCC3)cc2)ccc1Cl	-16%	x	-7	-13%	-18%
COc1ccc(NS(=O)(=O)c2cc(C)ccc2NC(=O)c2cc(C)oc2C)cc1	41%	13µM*!	5	x	u
CN(Cc1ccccc1)C(=O)c1cccc(NC(=O)Cc2ccc(NC(=O)C3CCN(C(=O)C4CCC4)CC3)cc2)c1	u	14µM*	-23	-15%	0%
CCC[C@H]1[C@@H](NC(=O)Nc2cccc(C(F)(F)F)c2)CC[C@@]23CCCN2C(=O)CCC[C@@H]13	x	x	-6	x	x
CCC(=O)NC(c1ccccc1OC)c1ccc2cccnc2c1O (centres undefined)	-15%	2.5µM*	x	u	u
COc1ccccc1NCC(O)COc1ccc(C(C)(C)C)cc1 (centres undefined)	-12%	u	-15	-21%	-25%
CC(=O)c1ccc2noc(-c3cccc(F)c3)c2c1	-1%	2.2µM*	u	i	-15%
CCn1c(-c2ccccc2F)nc2cc(NC(C)=O)cc(C(=O)NCC3CCOCC3)c21	-1%	x	x	i	-13%
CCOC(=O)C1=C(N)Oc2ccc(Br)cc2[C@@H]1[C@@H](C#N)C(=O)OCC	-8%	x	x	x	x
